The supplement of paper PMC8975748
Where a name gives a salt, the structure may show the parent alone.

system: Saccharomyces cerevisiae BY4741 SeMeCo community; assay: z-score of subpopulation abundance vs DMSO median, subpopulation auxotrophic for HUM; higher = larger share of this subpopulation than in DMSO controls; conditions: 10 µM; 24 h; SM minimal medium; subpopulation (auxotrophy): HUM
How it was run: (§1)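 Subpopulation abundance was reported as a z-score against the median of vehicle wells. The Saccharomyces cerevisiae BY4741 community, carrying four plasmids that each restored one auxotrophy and encoded a distinct fluorescent protein, was grown 24 h in minimal SM medium in 384-well plates holding library drugs at 10 µM final. Cells were paraformaldehyde-fixed and imaged by automated confocal microscopy, with single-auxotroph fluorescent strains used for thresholds and autofluorescence correction.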

Row | Compound | z-score of subpopulation abundance
1 | CCCCOc1cc(C(=O)NCCN(CC)CC)c2ccccc2n1 [Dibucaine HCl] | 0.03
2 | Clc1ccc(CSC(Cn2ccnc2)c2ccc(Cl)cc2Cl)cc1 (stereo not drawn) [Sulconazole Nitrate] | 6.12
3 | COc1ccc(C2CNC(=O)C2)cc1OC1CCCC1 (stereo not drawn) [Rolipram] | -0.22
4 | C[C@]12CC[C@@H]3c4ccc(O)cc4CC[C@H]3[C@@H]1CC[C@@H]2OC(=O)CCC1CCCC1 [Estradiol Cypionate] | 1.22
5 | C[C@@H](NCCCc1cccc(C(F)(F)F)c1)c1cccc2ccccc12 [Cinacalcet HCl] | -0.21
6 | Cc1cc(/C=C/c2ccc3cc(N(C)C)ccc3[n+]2C)c(C)n1-c1ccccc1 [pyrvinium] | -0.73
7 | CC(C)Cc1ccc(C(C)C(=O)O)cc1 (stereo not drawn) [Ibuprofen Lysine] | -3.01
8 | CC[N+](C)(C)c1cccc(O)c1 [Edrophonium chloride] | 0.76
9 | Nc1ccc(S(N)(=O)=O)cc1 [Sulfanilamide] | 0.6
10 | CCCN(CCC)CCc1cccc2c1CC(=O)N2 [Ropinirole HCl] | 0.58
11 | CN(C)CCCC1(c2ccc(F)cc2)OCc2cc(C#N)ccc21 (stereo not drawn) [Citalopram HBr] | 0.08
12 | CN1CCCN=C1/C=C/c1cccs1 [Pyrantel Pamoate] | -0.34
13 | CCCCCC(=O)O[C@]1(C(C)=O)CC[C@H]2[C@@H]3CCC4=CC(=O)CC[C@]4(C)[C@H]3CC[C@@]21C [Hydroxyprogesterone caproate] | 1.38
14 | CC[C@H]1OC(=O)[C@H](C)[C@@H](O[C@H]2C[C@@](C)(OC)[C@@H](O)[C@H](C)O2)[C@H](C)[C@@H](O[C@@H]2O[C@H](C)C[C@H](N(C)C)[C@H]2O)[C@](C)(O)C[C@@H](C)/C(=N\OCOCCOC)[C@H](C)[C@@H](O)[C@]1(C)O [Roxithromycin] | 1.28
15 | CCC(C)(C)c1ccc(CC(C)CN2C[C@@H](C)O[C@@H](C)C2)cc1 (stereo partly drawn) [Amorolfine HCl] | 6
16 | CC(=O)N[C@H]1[C@H]([C@H](O)[C@H](O)CO)OC(C(=O)O)=C[C@@H]1NC(=N)N [Zanamivir] | 0.23
17 | CCOc1cc(N)c([N+](=O)[O-])cc1C(=O)NC1CCN(CC2CC=CCC2)CC1 (stereo not drawn) [Cinitapride Hydrogen Tartrate] | 1.26

Row | Compound | z-score of subpopulation abundance
18 | CCC(=O)c1c(O)cc(O)cc1O [Flopropione] | -0.23
19 | CCCCCNC(=N)N/N=C/c1c[nH]c2ccc(OC)cc12 [Tegaserod Maleate] | 0.89
20 | CC(C)c1c(C(=O)Nc2ccccc2)c(-c2ccccc2)c(-c2ccc(F)cc2)n1CC[C@@H](O)C[C@@H](O)CC(=O)O [Atorvastatin] | 2.1
21 | COc1ccc(C(C)=O)c(O)c1 [Paeonol] | 0.18
22 | NC12CC3CC(CC(C3)C1)C2 [Amantadine] | 0.47
23 | COC(=O)C1=C(C)NC(C)=C(C(=O)OC(C)(C)CN(C)CCC(c2ccccc2)c2ccccc2)C1c1cccc([N+](=O)[O-])c1 (stereo not drawn) [Lercanidipine] | 0.23
24 | NC1CCN(c2nc3c(cc2F)c(=O)c(C(=O)O)cn3-c2ccc(F)cc2F)C1 (stereo not drawn) [Tosufloxacin p-Toluenesulfonate Hydrate] | -0.83
25 | CC1(C)S[C@@H]2[C@H](NC(=O)[C@H](N)c3ccc(O)cc3)C(=O)N2[C@H]1C(=O)O [Amoxicillin] | 0.4
26 | O=C(O)c1ccccc1C(=O)Nc1ccc(S(=O)(=O)Nc2nccs2)cc1 [Phthalylsulfathiazole] | 0.99
27 | Clc1ccc(CCC(Cn2ccnc2)Sc2c(Cl)cccc2Cl)cc1 (stereo not drawn) [Butoconazole] | 5.14
28 | Cc1ccc(Sc2ccccc2N2CCNCC2)c(C)c1 [Vortioxetine] | 0.6
29 | CN(Cc1cnc2nc(N)nc(N)c2n1)c1ccc(C(=O)N[C@@H](CCC(=O)O)C(=O)O)cc1 [Methotrexate disodium] | -2.01
30 | Clc1ccc(CCC(Cn2ccnc2)Sc2c(Cl)cccc2Cl)cc1 (stereo not drawn) [Butoconazole nitrate] | 5.03
31 | CC[C@@H]1/C=C(\C)C[C@H](C)C[C@H](OC)[C@H]2O[C@@](O)(C(=O)C(=O)N3CCCC[C@H]3C(=O)O[C@H](/C(C)=C/[C@@H]3CC[C@H](Cl)[C@H](OC)C3)[C@H](C)[C@@H](O)CC1=O)[C@H](C)C[C@@H]2OC [Pimecrolimus] | 0.94
32 | CN(Cc1cnc2nc(N)nc(N)c2n1)c1ccc(C(=O)N[C@@H](CCC(=O)O)C(=O)O)cc1 [Methotrexate] | 0
33 | CCC[S+]([O-])c1ccc2[nH]c(NC(=O)OC)nc2c1 (stereo not drawn) [Albendazole Oxide] | 0.36
34 | COC(=O)C1=C(C)NC(C)=C(C(=O)OC)C1c1ccccc1[N+](=O)[O-] [Nifedipine] | -0.1

system: Saccharomyces cerevisiae BY4741 SeMeCo community; assay: z-score of subpopulation abundance vs DMSO median, subpopulation auxotrophic for LUM; higher = larger share of this subpopulation than in DMSO controls; conditions: 10 µM; 24 h; SM minimal medium; subpopulation (auxotrophy): LUM
How it was run: as §1

Row | Compound | z-score of subpopulation abundance
35 | CCCCOc1cc(C(=O)NCCN(CC)CC)c2ccccc2n1 [Dibucaine HCl] | -0.54
36 | Clc1ccc(CSC(Cn2ccnc2)c2ccc(Cl)cc2Cl)cc1 (stereo not drawn) [Sulconazole Nitrate] | 0.84
37 | C[C@]12CC[C@@H]3c4ccc(O)cc4CC[C@H]3[C@@H]1CC[C@@H]2OC(=O)CCC1CCCC1 [Estradiol Cypionate] | 0.29
38 | C[C@@H](NCCCc1cccc(C(F)(F)F)c1)c1cccc2ccccc12 [Cinacalcet HCl] | 2.57
39 | Cc1cc(/C=C/c2ccc3cc(N(C)C)ccc3[n+]2C)c(C)n1-c1ccccc1 [pyrvinium] | -0.14
40 | CC(C)Cc1ccc(C(C)C(=O)O)cc1 (stereo not drawn) [Ibuprofen Lysine] | -2.47
41 | O=C(Cn1cnnn1)N[C@@H]1C(=O)N2C(C(=O)O)=C(CSc3nncs3)CS[C@H]12 [Ceftezole sodium] | 0.36
42 | CC[N+](C)(C)c1cccc(O)c1 [Edrophonium chloride] | 0.48
43 | Nc1ccc(S(N)(=O)=O)cc1 [Sulfanilamide] | -0.2
44 | CCCN(CCC)CCc1cccc2c1CC(=O)N2 [Ropinirole HCl] | 1.74
45 | CN(C)CCCC1(c2ccc(F)cc2)OCc2cc(C#N)ccc21 (stereo not drawn) [Citalopram HBr] | -0.03
46 | CN1CCCN=C1/C=C/c1cccs1 [Pyrantel Pamoate] | -0.44
47 | CN(C)CCC[C@@]1(c2ccc(F)cc2)OCc2cc(C#N)ccc21 [Escitalopram Oxalate] | -0.28
48 | CCCCCC(=O)O[C@]1(C(C)=O)CC[C@H]2[C@@H]3CCC4=CC(=O)CC[C@]4(C)[C@H]3CC[C@@]21C [Hydroxyprogesterone caproate] | 1.15
49 | C[C@]12CCC(=O)C=C1[C@@H]1C[C@@H]1[C@H]1[C@@H]3[C@@H]4C[C@@H]4[C@@]4(CCC(=O)O4)[C@@]3(C)CC[C@@H]12 [Drospirenone] | 0.85
50 | CC[C@H]1OC(=O)[C@H](C)[C@@H](O[C@H]2C[C@@](C)(OC)[C@@H](O)[C@H](C)O2)[C@H](C)[C@@H](O[C@@H]2O[C@H](C)C[C@H](N(C)C)[C@H]2O)[C@](C)(O)C[C@@H](C)/C(=N\OCOCCOC)[C@H](C)[C@@H](O)[C@]1(C)O [Roxithromycin] | 0.55
51 | CC(=O)N[C@H]1[C@H]([C@H](O)[C@H](O)CO)OC(C(=O)O)=C[C@@H]1NC(=N)N [Zanamivir] | 0.82

Row | Compound | z-score of subpopulation abundance
52 | CCCCCNC(=N)N/N=C/c1c[nH]c2ccc(OC)cc12 [Tegaserod Maleate] | 1.92
53 | CC(C)c1c(C(=O)Nc2ccccc2)c(-c2ccccc2)c(-c2ccc(F)cc2)n1CC[C@@H](O)C[C@@H](O)CC(=O)O [Atorvastatin] | 0.92
54 | COc1ccc(C(C)=O)c(O)c1 [Paeonol] | -0.79
55 | NC12CC3CC(CC(C3)C1)C2 [Amantadine] | -0.04
56 | COC(=O)C1=C(C)NC(C)=C(C(=O)OC(C)(C)CN(C)CCC(c2ccccc2)c2ccccc2)C1c1cccc([N+](=O)[O-])c1 (stereo not drawn) [Lercanidipine] | 0.13
57 | NC1CCN(c2nc3c(cc2F)c(=O)c(C(=O)O)cn3-c2ccc(F)cc2F)C1 (stereo not drawn) [Tosufloxacin p-Toluenesulfonate Hydrate] | -0.71
58 | CC1(C)S[C@@H]2[C@H](NC(=O)[C@H](N)c3ccc(O)cc3)C(=O)N2[C@H]1C(=O)O [Amoxicillin] | 0.09
59 | CCC1=C(C)CN(C(=O)NCCc2ccc(S(=O)(=O)NC(=O)N[C@H]3CC[C@H](C)CC3)cc2)C1=O [Glimepiride] | -0.01
60 | O=C(O)c1ccccc1C(=O)Nc1ccc(S(=O)(=O)Nc2nccs2)cc1 [Phthalylsulfathiazole] | -0.13
61 | Clc1ccc(CCC(Cn2ccnc2)Sc2c(Cl)cccc2Cl)cc1 (stereo not drawn) [Butoconazole] | 3.75
62 | Cc1ccc(Sc2ccccc2N2CCNCC2)c(C)c1 [Vortioxetine] | -0.16
63 | CN(Cc1cnc2nc(N)nc(N)c2n1)c1ccc(C(=O)N[C@@H](CCC(=O)O)C(=O)O)cc1 [Methotrexate disodium] | -1.74
64 | Clc1ccc(CCC(Cn2ccnc2)Sc2c(Cl)cccc2Cl)cc1 (stereo not drawn) [Butoconazole nitrate] | 0.2
65 | CC[C@@H]1/C=C(\C)C[C@H](C)C[C@H](OC)[C@H]2O[C@@](O)(C(=O)C(=O)N3CCCC[C@H]3C(=O)O[C@H](/C(C)=C/[C@@H]3CC[C@H](Cl)[C@H](OC)C3)[C@H](C)[C@@H](O)CC1=O)[C@H](C)C[C@@H]2OC [Pimecrolimus] | 4.36
66 | CN(Cc1cnc2nc(N)nc(N)c2n1)c1ccc(C(=O)N[C@@H](CCC(=O)O)C(=O)O)cc1 [Methotrexate] | 0.73
67 | CCC[S+]([O-])c1ccc2[nH]c(NC(=O)OC)nc2c1 (stereo not drawn) [Albendazole Oxide] | -0.65
68 | COC(=O)C1=C(C)NC(C)=C(C(=O)OC)C1c1ccccc1[N+](=O)[O-] [Nifedipine] | 0.34
